# Pin1 inhibitor: human Pin1 inhibition; Pin1 FP peptide displacement, HiFluor488, 10 min; hit rate 0.009% among 390,000; Potency, µM (top dose mostly 115 µM), inactives show at the highest dose activity, negative = inhibition, usual class: inhibitors; Q13526; active = well fitted inhibition curve with a large enough effect in the polarisation, with a control signal flat, not every such curve was filed as active; inconclusive = small, poorly fitted or top-dose-only effect, or effect the other way, or a change in a side signal; inactive = no such curve, though single readings can be large or run the other way; the % refers to the polarisation; also: potency is read from the fitted curve at half-maximal effect
# Target sequence (Q13526 whole entry, looked up): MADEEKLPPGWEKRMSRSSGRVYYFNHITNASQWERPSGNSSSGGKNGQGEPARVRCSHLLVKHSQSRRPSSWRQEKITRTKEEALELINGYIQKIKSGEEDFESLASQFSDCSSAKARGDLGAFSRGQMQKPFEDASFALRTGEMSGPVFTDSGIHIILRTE
# PI4K2A inh: blocks human PI4K2A kinase activity; Q9BTU6; purified PI4K2A, ADP-Glo luminescence, 1 h; active compounds read low; activity change, negative = inhibition, % at 76.9 µM; hit rate 0.13% among 420,000; AID 1346378; in the data active = activity change below about -50%; inconclusive = mostly about -30% to -49%;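 also: -100% = wells without enzyme as full effect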
# Target sequence (Q9BTU6 whole entry, looked up): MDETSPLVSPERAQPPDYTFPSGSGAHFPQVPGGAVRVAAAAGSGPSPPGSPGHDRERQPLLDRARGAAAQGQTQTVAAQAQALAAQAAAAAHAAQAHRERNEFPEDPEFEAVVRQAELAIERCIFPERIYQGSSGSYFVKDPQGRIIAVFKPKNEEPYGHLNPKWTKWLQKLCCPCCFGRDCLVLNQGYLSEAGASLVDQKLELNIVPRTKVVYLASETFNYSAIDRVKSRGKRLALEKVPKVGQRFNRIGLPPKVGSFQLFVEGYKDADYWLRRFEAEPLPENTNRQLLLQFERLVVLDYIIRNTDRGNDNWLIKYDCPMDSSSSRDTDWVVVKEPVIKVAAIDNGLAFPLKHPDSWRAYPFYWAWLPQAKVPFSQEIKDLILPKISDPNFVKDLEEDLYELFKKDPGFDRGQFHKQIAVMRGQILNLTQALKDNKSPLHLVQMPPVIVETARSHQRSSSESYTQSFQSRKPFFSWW
#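 ADP-Glo luminescence measured ADP generated by PI4K2A enzyme (4 ug/mL before mixing) with 1.2 mM PI substrate (pre-mix) and 300 microM ATP (pre-mix). Tris pH7.5 buffer with MgCl2, Triton X-100; 1 h reaction at ambient temperature.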
# Tb PFK block: T. brucei PFK enzyme inhibition | O15648 | hit rate 0.17% among 330,000 | T. brucei PFK, ADP-Glo luminescence | Potency, µM (series often up to 57.5 µM), for the others: at the highest dose activity, negative = inhibition, actives largely listed as inhibitors;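 also: potency is read from the fitted curve at half-maximal effect; 0% = uninhibited 1x PFK enzyme wells and -100% = no-enzyme wells; nearly all actives have a fitted effect of over 60% in size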
#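 Luminescent ADP detection (ADP-Glo, two-step: ATP depletion then ADP-to-ATP conversion for luciferase) reported PFK activity after 45 min room-temperature reaction of 1.25 nM enzyme with 0.5 mM F6P and 0.1 mM ATP at pH 8.0.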
# Tb PGK inh: blocks T. brucei phosphoglycerate kinase; PGK/GAPDH coupled, Kinase-Glo luminescence, 60 min; Potency, µM (top dose mostly 57.5 µM), for inactives: top-dose activity change, negative = inhibition, usual class: inhibitors; hit rate 0.043% among 380,000; AID 602233; also: potency is read from the fitted curve at half-maximal effect; nearly all actives have a fitted effect of over 60% in size
#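 Recombinant glycosomal PGK reaction used 1,3-bisphosphoglycerate generated in-well by GAPDH (100nM final) in 100mM TEA pH 7.6, 5mM MgCl2, 0.01% Tween-20. After 60 minutes at room temperature, ATP was read by Kinase-Glo Plus luminescence end-point.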
# PI5P4Ka inh: PI5P4K alpha (human) kinase inhibition. max response, %. PI5P4Kalpha enzyme, ADP-Glo luminescence, 60 min; active compounds read low. AID 652105. P48426. hit rate 1.2% among 330,000; active = max response of -50% or lower; inconclusive = between -30% and -50%; inactive = -30% or higher; also: value at the top dose of about 77 µM
#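 ADP-Glo luminescence end-point read after a 60 min room-temperature kinase reaction of PI5P4Kalpha plus substrate, initiated with ATP at 5 microM final. Buffer: 0.038 M HEPES pH 7.4, EGTA, 0.1% CHAPS, 5% DMSO.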
# The depositor's hits bear a star; i = inactive; ? = inconclusive; . = no result given. This is one part of a sample in which hits are shown more often than they occur. Unless noted, calls follow the shape of the dose curve; as a rule, active = well fitted curve in the direction sought with a large enough effect; inconclusive = small, poorly fitted or top-dose-only effect, or another doubt; inactive = no such curve, though single readings can be large; an effect the other way counts as inactive or inconclusive. Unless noted, % is scaled to controls: 0 for no effect and ±100 for the full control effect.
SMILES,Pin1 inhibitor,PI4K2A inh,Tb PFK block,Tb PGK inh,PI5P4Ka inh
O=C(NCCc1c[nH]c2ccccc12)OCc1cn(Cc2ccccc2Cl)nn1,.,-7,.,.,.
COc1ccc(C(=O)Nc2ccc(O)c3ccccc23)cc1,1%,-6,.,-3%,?
Cc1ccc(Cl)cc1Nc1nc(N2CCOCC2)nc(N2CCOCC2)n1,-1%,-4,1%,-7%,4
CCn1c(SCC(=O)Nc2ccc(C(=O)OC)cc2)nnc1-c1cccc(Cl)c1,.,-4,.,.,.
O=C(CNC(=O)c1ccc2ccccc2c1)OC(C(=O)Nc1cc(C(F)(F)F)ccc1Cl)c1ccccc1 (stereo not given),12%,.,.,.,.
Cc1ccc(S(=O)(=O)/N=C2/NC(=O)/C(=C/c3cc([N+](=O)[O-])ccc3O)S2)cc1,?,-3,?,1%,268
COc1cc(-n2nc(C)c3c2OC(N)=C(C#N)C3c2ccccc2)c(Cl)c(Br)c1O (stereo not given),29%,-2,2%,-8%,-57*
Cc1cccc(OCc2nnc(SC(C)C(=O)O)n2-c2ccccc2)c1 (stereo not given),-2%,-1,1%,7%,-53*
CCOc1ccc(/C=N/NC(=O)c2[nH]ncc2Br)c(O)c1,3%,-75*,?,?,?
O=C(O)C(S)C(S)C(=O)O (stereo not given),.,-12,.,?,-55*
O=C(CNS(=O)(=O)c1ccc(Br)cc1)OCc1cc(=O)n2cc(Br)ccc2n1,.,.,-30%,.,.
Nc1cc2c(cc1[N+](=O)[O-])OCCO2,-4%,-2,5%,14%,-7
O=C(O)C(c1ccccc1)N1C(=O)/C(=C\c2ccc(-c3ccccc3Cl)o2)SC1=S (stereo not given),?,2,-23%,11µM*,?
O=C(CSc1ccsc1[N+](=O)[O-])N1CCCCCC1,1%,-8,-13%,-18%,-14
COc1ccc(-n2c(SCC(=O)Nc3ccccc3-c3ccccc3)nnc2-c2ccccc2)cc1,.,1,.,.,.
O=c1c2ccccc2sn1-c1ccc(S(=O)(=O)N2CCCC2)cc1,-3%,-2,?,-3%,.
CCCOc1ccc2c(c1)CC[C@@H]1[C@@H]2CC[C@]2(C)C(OC)CC[C@@H]12 (stereo not given in full),.,3,.,.,.
Cc1cc2nc(/C(C#N)=C\c3ccc(-c4ccccc4C(=O)O)o3)[nH]c2cc1C,?,8,-29%,-1%,-27
CCOCCCNC(=O)/C(C#N)=C/c1ccc(Cl)c([N+](=O)[O-])c1,-2%,9,?,-6%,-3
Nc1c(N2CCOCC2)cc(Cl)c2nonc12,-2%,-62*,-17%,i,.
COc1cc(/C=C2/C(=N)N3N=C(C)SC3=NC2=O)ccc1OS(=O)(=O)c1ccc(C)cc1,6%,-3,0%,-3%,-18
CC1=C(C(=O)Nc2ccccc2)C2(CCCCC2)C(C#N)=C(S)N1,20%,10,0%,-4%,-58*
CC[n+]1ccc(/C=C/c2ccc(N(C)C)cc2)c2ccccc21,13%,?,-28%,?,?
N#CCCN(C(=O)CSc1nnc(-c2ccncc2)n1C1CC1)c1ccccc1,-5%,-3,1%,-4%,2
Cc1ccc(S(=O)(=O)N2CCN(C(=O)/C=C/c3ccco3)CC2)cc1,-4%,0,-27%,-18%,-3
SMILES,Pin1 inhibitor,PI4K2A inh,Tb PFK block,Tb PGK inh,PI5P4Ka inh
COC(=O)[C@]12C[C@H](CC(=O)NCc3ccc(C)o3)C(=O)N(Cc3ccccc3)C1=C[C@H](COCc1ccccc1)O[C@@H]2C,.,-8,.,.,.
CC1(C)CC2(CC(c3ccccc3F)c3ccc(O)c(O)c3O2)NC(=S)N1 (stereo not given),0%,5,-17%,4%,-56*
CN(C)S(=O)(=O)c1cccc(-n2sc3ccccc3c2=O)c1,-4%,-7,13µM*,-13%,-91*
COc1cc(OC)cc(C(=O)Nc2ccc(Nc3ccccc3)cc2)c1,8%,-5,1%,-13%,-8
COc1ccc(Br)cc1/C=c1\sc2nc(-c3ccco3)nn2c1=O,.,28,?,?,-59*
COc1ccnc2c1CCCCC2S(=O)c1nc2ccccc2[nH]1 (stereo not given),.,-2,.,.,.
COC(=O)c1c(NC(=O)CN2C(=O)NC3(CCC(C)CC3)C2=O)sc2c1CCC2 (stereo not given),5%,-8,1%,1%,4
Cc1ccc(NC(=O)CN(C)Cc2c(O)ccc3ccccc23)cc1,-4%,8,0%,i,?
COc1ccc(/C=N/NC(=O)c2cc(O)c(O)c(O)c2)cc1Cn1cc([N+](=O)[O-])cn1,?,-9,-15%,?,-59*
NC1=NC(=O)/C(=C\c2ccco2)S1,?,-13,1%,-13%,-96*
O=C(NCc1ccco1)c1cccc2c1C(=O)c1ccc(N3CCC(Cc4ccccc4)CC3)cc1S2(=O)=O,?,4,4%,-2%,-12
N#C/C(=C/c1cc(Cl)c(O)c(Cl)c1)C(=O)N1CCCCC1,-2%,-21,2%,-9%,-94*
Cc1ccccc1Nc1nc(C#N)nc(NC2CCCC2)n1,5%,.,.,.,.
O=C(CC1S/C(=N/N=C/c2ccco2)NC1=O)Nc1ccccc1 (stereo not given),6%,1,-3%,6%,-4
COc1ccc(/C=c2\s/c(=C\C(=O)C(C)(C)C)[nH]c2=O)cc1O,24%,-6,-15%,-5%,-72*
C=CCN1[C@H](C#N)[C@@H](c2ccc(Br)cc2)[C@H]1CO,.,6,.,.,.
Cc1ccc(S(=O)(=O)N2CCN(c3nc(C#N)nc4ccccc34)CC2)cc1,40%,.,.,.,.
O=c1c2c([N+](=O)[O-])cc([N+](=O)[O-])cc2sn1-c1ccc(Br)cc1,-18%,-9,?,1%,-85*
COc1cccc(/C=N/N2C(=O)CSC2=S)c1O,52%,-1,0%,6%,-55*
COc1ccc(/C=C2\SC(=S)N(NS(=O)(=O)c3ccc(C)cc3)C2=O)c(OC)c1,1%,-6,5%,-2%,-76*
COc1ccccc1C(=O)NC(=S)NNC(=O)c1sc2ccccc2c1Cl,0%,1,-6%,7%,-52*
S=c1cnc2ccccc2[nH]1,-8%,1,-3%,i,-61*
Cc1ccc(S(=O)(=O)Oc2ccc(/C=C3/C(=N)N4C(=NC3=O)SN=C4S(C)(=O)=O)cc2)cc1,?,0,-7%,0%,-59*
O=C1CNC(=O)/C1=C\c1ccc(O)cc1,1%,-4,21%,0%,-62*
Cc1ccc(-n2c(SCC(=O)Nc3cccc4ccccc34)nnc2-c2ccccc2)cc1,.,2,.,.,.
SMILES,Pin1 inhibitor,PI4K2A inh,Tb PFK block,Tb PGK inh,PI5P4Ka inh
N#Cc1ccc(C(C(=O)NC2CCCCC2)n2c(=O)c(-c3ccco3)nc3ccccc32)cc1 (stereo not given),.,-21,.,.,-75*
COc1ccc(N=C2NC(=O)/C(=C/c3ccc(O)c(OC)c3)S2)cc1,?,1,0%,-5%,-62*
Cc1ccc(-c2n[nH]c(=S)n2/N=C/c2c(C)[nH]n(-c3ccccc3)c2=O)cc1,-6%,-2,-19%,i,-58*
S=c1[nH]nc(-c2ccco2)n1/N=C/C=C/c1ccco1,?,-14,-24%,-2%,-69*
CC1(c2ccc3c(c2)OCCO3)NC(=O)N(CC(=O)c2ccc[nH]2)C1=O (stereo not given),7%,-13,3%,-12%,-53*
CCCCN(C(=O)c1cccc(-n2cccc2)c1)c1c(N)n(CCCC)c(=O)[nH]c1=O,?,-22,?,-9%,?
Nc1cc2c(cc1[N+](=O)[O-])OCO2,?,-9,4%,-14%,-60*
